# Measurements as given in the supplement of paper PMC10037445.
# Over roughly 2,900 compounds, “NF-kB SEAP reporter activity, fold change vs agonist alone” has its median near 0.99; the highest 2% begin near 2.6. This excerpt belongs to a sample that is enriched for the highest values.
# Key:
# RAW-Dual [1] = assay: NF-kB SEAP reporter activity, fold change vs agonist alone; higher = enhanced NF-kB activity
# Outline: (§1)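 RAW-Dual macrophages were seeded in DMEM at 50,000 cells/well in 384-well plates, given 50 nL of library stock by pin tool, and given a PRR agonist 1 h later. Plates were held at 37 °C, 5% CO2 for 20 hours, after which supernatant was read for IRF by QuantiLuc luminescence and for NF-κB by QuantiBlue absorbance at 620 nm. Reporter activity is expressed as fold change over wells that received agonist alone. A well was called cytotoxic when IncuCyte confluency fell below 70% of agonist controls in both mask sets.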
# RAW-Dual [2] = assay: NF-kB SEAP reporter activity, fold change vs agonist alone; cytotoxicity flag (confluency mask): not cytotoxic; higher = enhanced NF-kB activity
# Outline: as §1
# RAW-Dual [3] = assay: NF-kB SEAP reporter activity, fold change vs agonist alone; cytotoxicity flag (confluency mask): cytotoxic (confluency <70% of control); higher = enhanced NF-kB activity
# Outline: as §1
# [4] = agonist: ODN 1826 (TLR9) 0.5 ug/mL
# [5] = agonist: Pam2CSK4 (TLR2/6) 0.1 ug/mL
# [6] = agonist: Pam3CSK4 (TLR2/1) 0.1 ug/mL
# [7] = library stock concentration (final ~1000-fold dilution): 10 mM, cytotoxicity flag (confluency mask): not cytotoxic, agonist: Imiquimod (TLR7) […]
# [8] = library stock concentration (final ~1000-fold dilution): 10 mM, cytotoxicity flag (confluency mask): not cytotoxic, agonist: MPLA (TLR4) […]
# [9] = library stock concentration (final ~1000-fold dilution): 10 mM, cytotoxicity flag (confluency mask): cytotoxic (confluency <70% of control), agonist: MPLA (TLR4) […]
smiles,measurement,setting,value
NC(N)=NCCCC(N)C(=O)NC(CCCN=C(N)N)C(=O)N1CCCC1C(=O)N1CC(O)CC1C(=O)NCC(=O)NC(Cc1cccs1)C(=O)NC(CO)C(=O)N1Cc2ccccc2CC1C(=O)N1C(C(=O)NC(CCCN=C(N)N)C(=O)O)CC2CCCCC21 (stereo not given),NF-kB SEAP reporter activity,"RAW-Dual [1]; library stock concentration (final ~1000-fold dilution): 2 mM water, cytotoxicity flag (confluency mask): not cytotoxic, agonist: Imiquimod (TLR7) […]",0.945
same,NF-kB SEAP reporter activity,"RAW-Dual [1]; library stock concentration (final ~1000-fold dilution): 2 mM water, cytotoxicity flag (confluency mask): not cytotoxic, agonist: MPLA (TLR4) […]",1.05
NC(N)=NCCCC(N)C(=O)NC(CCCN=C(N)N)C(=O)N1CCCC1C(=O)N1CC(O)CC1C(=O)NCC(=O)NC(Cc1cccs1)C(=O)NC(CO)C(=O)N1Cc2ccccc2CC1C(=O)N1C(C(=O)NC(CCCN=C(N)N)C(=O)O)CC2CCCCC21 (stereo not given) (library stock concentration (final ~1000-fold dilution): 2 mM water),NF-kB SEAP reporter activity,RAW-Dual [2]; agonist: LPS (TLR4) 0.1 ug/mL,0.985
same,NF-kB SEAP reporter activity,RAW-Dual [2]; [4],1.06
same,NF-kB SEAP reporter activity,RAW-Dual [2]; [5],1.1
same,NF-kB SEAP reporter activity,RAW-Dual [2]; [6],0.962
CC12CC(O)C3CC1(O[C@@H]1O[C@H](CO)[C@@H](O)[C@H](O)[C@H]1O)C3(COC(=O)c1ccccc1)C(=O)O2 (stereo not given in full) (library stock concentration (final ~1000-fold dilution): 10 mM),NF-kB SEAP reporter activity,RAW-Dual [2]; agonist: LPS (TLR4) 0.1 ug/mL,1.24
same,NF-kB SEAP reporter activity,RAW-Dual [2]; [4],1.12
same,NF-kB SEAP reporter activity,RAW-Dual [2]; [5],1.1
same,NF-kB SEAP reporter activity,RAW-Dual [2]; [6],1.06
CC12CC(O)C3CC1(O[C@@H]1O[C@H](CO)[C@@H](O)[C@H](O)[C@H]1O)C3(COC(=O)c1ccccc1)C(=O)O2 (stereo not given in full),NF-kB SEAP reporter activity,RAW-Dual [1]; [7],1.03
same,NF-kB SEAP reporter activity,RAW-Dual [1]; [8],1.03
CNCCCC1c2ccccc2C=Cc2ccccc21.Cl,NF-kB SEAP reporter activity,"RAW-Dual [1]; library stock concentration (final ~1000-fold dilution): 10 mM, cytotoxicity flag (confluency mask): cytotoxic (confluency <70% of control), agonist: Imiquimod (TLR7) […]",1.28
same,NF-kB SEAP reporter activity,RAW-Dual [1]; [9],1.62
CNCCCC1c2ccccc2C=Cc2ccccc21.Cl (library stock concentration (final ~1000-fold dilution): 10 mM),NF-kB SEAP reporter activity,RAW-Dual [3]; agonist: LPS (TLR4) 0.1 ug/mL,0.947
same,NF-kB SEAP reporter activity,RAW-Dual [3]; [4],0.644
same,NF-kB SEAP reporter activity,RAW-Dual [3]; [5],0.63
same,NF-kB SEAP reporter activity,RAW-Dual [3]; [6],0.687
CCCCNc1ccc(C(=O)OCCN(C)C)cc1.Cl,NF-kB SEAP reporter activity,RAW-Dual [1]; [7],0.843
same,NF-kB SEAP reporter activity,RAW-Dual [1]; [8],1.04
O=C(CCNNC(=O)c1ccncc1)NCc1ccccc1 (library stock concentration (final ~1000-fold dilution): 10 mM),NF-kB SEAP reporter activity,RAW-Dual [2]; agonist: LPS (TLR4) 0.1 ug/mL,0.997
same,NF-kB SEAP reporter activity,RAW-Dual [2]; [4],1.03
same,NF-kB SEAP reporter activity,RAW-Dual [2]; [5],0.962
same,NF-kB SEAP reporter activity,RAW-Dual [2]; [6],0.955
O=C(CCNNC(=O)c1ccncc1)NCc1ccccc1,NF-kB SEAP reporter activity,RAW-Dual [1]; [7],0.939
same,NF-kB SEAP reporter activity,RAW-Dual [1]; [8],1
CCCCNNC(=O)c1ccc(Br)cc1 (library stock concentration (final ~1000-fold dilution): 10 mM),NF-kB SEAP reporter activity,RAW-Dual [2]; agonist: LPS (TLR4) 0.1 ug/mL,3.15
same,NF-kB SEAP reporter activity,RAW-Dual [2]; [4],2.18
same,NF-kB SEAP reporter activity,RAW-Dual [2]; [5],0.64
same,NF-kB SEAP reporter activity,RAW-Dual [2]; [6],0.656
CCCCNNC(=O)c1ccc(Br)cc1,NF-kB SEAP reporter activity,RAW-Dual [1]; [7],1.95
same,NF-kB SEAP reporter activity,RAW-Dual [1]; [8],2.28
CCCCNc1ccc(C(=O)OCCN(C)C)cc1.Cl (library stock concentration (final ~1000-fold dilution): 10 mM),NF-kB SEAP reporter activity,RAW-Dual [2]; agonist: LPS (TLR4) 0.1 ug/mL,1.38
same,NF-kB SEAP reporter activity,RAW-Dual [2]; [4],0.759
same,NF-kB SEAP reporter activity,RAW-Dual [2]; [5],1.13
same,NF-kB SEAP reporter activity,RAW-Dual [2]; [6],1.17
CS(=O)(=O)n1cc2c(n1)CN(C1COC(c3cc(F)ccc3F)C(N)C1)C2 (stereo not given),NF-kB SEAP reporter activity,RAW-Dual [1]; [7],0.931
same,NF-kB SEAP reporter activity,RAW-Dual [1]; [8],1.03
CS(=O)(=O)n1cc2c(n1)CN(C1COC(c3cc(F)ccc3F)C(N)C1)C2 (stereo not given) (library stock concentration (final ~1000-fold dilution): 10 mM),NF-kB SEAP reporter activity,RAW-Dual [2]; agonist: LPS (TLR4) 0.1 ug/mL,1.1
same,NF-kB SEAP reporter activity,RAW-Dual [2]; [4],0.91
same,NF-kB SEAP reporter activity,RAW-Dual [2]; [5],1
same,NF-kB SEAP reporter activity,RAW-Dual [2]; [6],0.974
Cc1ccc(-n2nc(C(C)(C)C)cc2NC(=O)Nc2ccc(OCCN3CCOCC3)c3ccccc23)cc1 (library stock concentration (final ~1000-fold dilution): 10 mM),NF-kB SEAP reporter activity,RAW-Dual [2]; agonist: LPS (TLR4) 0.1 ug/mL,0.477
same,NF-kB SEAP reporter activity,RAW-Dual [2]; [4],0.449
same,NF-kB SEAP reporter activity,RAW-Dual [2]; [5],0.129
same,NF-kB SEAP reporter activity,RAW-Dual [2]; [6],0.226
O=C(NCCN1CCOCC1)c1ccc(Cl)cc1,NF-kB SEAP reporter activity,RAW-Dual [1]; [7],1.74
same,NF-kB SEAP reporter activity,RAW-Dual [1]; [8],1.82
O=C(Cc1ccc(-c2ccc(OCCN3CCOCC3)cc2)cn1)NCc1ccccc1 (library stock concentration (final ~1000-fold dilution): 10 mM),NF-kB SEAP reporter activity,RAW-Dual [2]; agonist: LPS (TLR4) 0.1 ug/mL,4.55
same,NF-kB SEAP reporter activity,RAW-Dual [2]; [4],3.36
same,NF-kB SEAP reporter activity,RAW-Dual [2]; [5],2
same,NF-kB SEAP reporter activity,RAW-Dual [2]; [6],2.39
Cc1ccc(-n2nc(C(C)(C)C)cc2NC(=O)Nc2ccc(OCCN3CCOCC3)c3ccccc23)cc1,NF-kB SEAP reporter activity,RAW-Dual [1]; [7],0.455
same,NF-kB SEAP reporter activity,RAW-Dual [1]; [8],0.804
O=C(Cc1ccc(-c2ccc(OCCN3CCOCC3)cc2)cn1)NCc1ccccc1,NF-kB SEAP reporter activity,RAW-Dual [1]; [7],2.63
same,NF-kB SEAP reporter activity,RAW-Dual [1]; [8],2.26
O=C(NCCN1CCOCC1)c1ccc(Cl)cc1 (library stock concentration (final ~1000-fold dilution): 10 mM),NF-kB SEAP reporter activity,RAW-Dual [2]; agonist: LPS (TLR4) 0.1 ug/mL,1.32
same,NF-kB SEAP reporter activity,RAW-Dual [2]; [4],1.86
same,NF-kB SEAP reporter activity,RAW-Dual [2]; [5],1.18
same,NF-kB SEAP reporter activity,RAW-Dual [2]; [6],1.17
C=CC(=O)N1CC(Nc2ncnc3[nH]ccc23)CCC1C (stereo not given) (library stock concentration (final ~1000-fold dilution): 10 mM),NF-kB SEAP reporter activity,RAW-Dual [2]; agonist: LPS (TLR4) 0.1 ug/mL,0.655
same,NF-kB SEAP reporter activity,RAW-Dual [2]; [4],0.682
same,NF-kB SEAP reporter activity,RAW-Dual [2]; [5],0.56
same,NF-kB SEAP reporter activity,RAW-Dual [2]; [6],0.738
C=CC(=O)N1CC(Nc2ncnc3[nH]ccc23)CCC1C (stereo not given),NF-kB SEAP reporter activity,RAW-Dual [1]; [7],0.572
same,NF-kB SEAP reporter activity,RAW-Dual [1]; [8],0.785
CNCCC(Oc1cccc2ccccc12)c1cccs1 (stereo not given) (library stock concentration (final ~1000-fold dilution): 10 mM),NF-kB SEAP reporter activity,RAW-Dual [3]; agonist: LPS (TLR4) 0.1 ug/mL,1.1
same,NF-kB SEAP reporter activity,RAW-Dual [3]; [4],0.191
same,NF-kB SEAP reporter activity,RAW-Dual [3]; [5],0.797
same,NF-kB SEAP reporter activity,RAW-Dual [3]; [6],0.525
CNCCC(Oc1cccc2ccccc12)c1cccs1 (stereo not given),NF-kB SEAP reporter activity,RAW-Dual [1]; [9],1.98
OCC1OC(c2ccc(Cl)c(Cc3ccc(OC4CCOC4)cc3)c2)C(O)C(O)C1O (stereo not given),NF-kB SEAP reporter activity,RAW-Dual [1]; [7],0.973
same,NF-kB SEAP reporter activity,RAW-Dual [1]; [8],1.06
OCC1OC(c2ccc(Cl)c(Cc3ccc(OC4CCOC4)cc3)c2)C(O)C(O)C1O (stereo not given) (library stock concentration (final ~1000-fold dilution): 10 mM),NF-kB SEAP reporter activity,RAW-Dual [2]; agonist: LPS (TLR4) 0.1 ug/mL,1.12
same,NF-kB SEAP reporter activity,RAW-Dual [2]; [4],1.07
same,NF-kB SEAP reporter activity,RAW-Dual [2]; [5],0.963
same,NF-kB SEAP reporter activity,RAW-Dual [2]; [6],0.983
COc1ccc(CNC(=O)Nc2ncc([N+](=O)[O-])s2)cc1,NF-kB SEAP reporter activity,RAW-Dual [1]; [7],1.2
same,NF-kB SEAP reporter activity,RAW-Dual [1]; [8],1.68
O=C(Nc1ncc([N+](=O)[O-])s1)c1ccccc1O,NF-kB SEAP reporter activity,RAW-Dual [1]; [8],0.945
